# Results filed as inconclusive are left out. Entries that show only a call come without a potency. Unmarked numbers belong to inactive results. The source made the active and inactive calls. Unless noted, calls come from the whole dose curve; as a rule, active = well fitted curve in the direction sought with a large enough effect in the repeat runs; inconclusive = weak or mixed curves; inactive = no such curve, though single readings can be large; an effect the other way counts as inactive or inconclusive.
# How the values were obtained:
# [1] = biological target: Luciferin 4-monooxygenase (Photinus pyralis) (UniProt P08659); assay: qHTS assay to identify small molecule inhibitors of firefly luciferase (AID 1224835); note: nearly all actives have a fitted effect of over 25% in size; note: potency is the fitted concentration of half-maximal effect
# Procedure, shortened: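 Quantitative HTS format; KM concentrations of both substrates. Purified P. pyralis FLuc activity quantified from luminescence images.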
# [2] = qHTS assay to identify small molecule agonists of the constitutive androstane receptor (CAR) signaling pathway - cell viability counter screen (AID 1224836); note: series mostly up to about 92 µM; nearly all actives have a fitted effect of over 45% in size
# Procedure, shortened: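 Cells were seeded and incubated 4 hrs. Compounds were added across 15 concentrations together with PK11195 at 0.75 uM final. Plates were incubated 23 hrs at 37 C. CellTiter-Fluor was added and fluorescence measured.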
# [3] = qHTS assay to identify small molecule antagonists of the constitutive androstane receptor (CAR) signaling pathway - cell viability counter screen (AID 1224837); note: series mostly up to about 92 µM; nearly all actives have a fitted effect of over 45% in size
# Procedure, shortened: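 HepG2 cells stably expressing hCAR and a CYP2B6-2.2kb reporter were plated and pre-incubated 4 hr at 37 C/5% CO2, then given compounds at 15 concentrations plus 50 nM CITCO (final). After 23 hr, viability was read by CellTiter-Fluor fluorescence.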
# [4] = biological target: Nuclear receptor subfamily 1 group I member 3 (Homo sapiens) (UniProt Q14994); assay: qHTS assay to identify small molecule antagonists of the constitutive androstane receptor (CAR) signaling pathway (AID 1224838); note: nearly all actives have a fitted effect of over 40% in size
# Procedure, shortened: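 HepG2 cells stably co-transfected with hCAR and a CYP2B6-2.2kb luciferase reporter were seeded 4 h before compound addition at 15 concentrations. Cells were stimulated with 50 nM CITCO (final) for 24 h at 37 C; luciferase luminescence was then read.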
# [5] = biological target: Nuclear receptor subfamily 1 group I member 3 (Homo sapiens) (UniProt Q14994); assay: qHTS assay to identify small molecule agonists of the constitutive androstane receptor (CAR) signaling pathway (AID 1224839);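 note: HepG2 cells stably carrying human CAR and a CYP2B6 luciferase reporter; series mostly up to about 92 µM; nearly all actives have a fitted effect of over 15% in size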
# Procedure, shortened: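 Cells were plated and incubated 4 hrs, then dosed with compounds at 15 concentrations. PK11195 was added to 0.75 uM final. After 24 hrs at 37 C, luciferase luminescence was measured.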
# [6] = qHTS assay to identify small molecule antagonists of the estrogen related receptor signaling pathway with the pleiotropic PPARgamma coactivator (PGC) from Tox21 10K library - cell viability counter screen (AID 1224840; active = well fitted cell-killing curve with a large enough effect in the repeat runs, not every such curve was filed as active; note: nearly all actives have a fitted effect of over 40% in size)
# Procedure, shortened: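 PGC/ERR cells were seeded at 2,000 cells/well and left 6 hours at 37 C/5% CO2 before pin-tool addition of compounds in DMSO. After 17.5 hours at 37 C, CellTiter-Fluor was added and fluorescence read 30 minutes later.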
# [7] = qHTS assay to identify small molecule agonists of the hypoxia (HIF-1) signaling pathway - cell viability counter screen (AID 1224844; calls by dose curve; note: nearly all actives have a fitted effect of over 50% in size)
# Procedure, shortened: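 HRE-bla ME-180 cells in medium with 0.5% dialyzed FBS were preincubated 5 hrs at 37C, exposed to compounds for 17 hrs, then viability was read as CellTiter-Glo luminescence after 30 min at room temperature, in the reporter wells.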
# [8] = biological target: Thyrotropin receptor (Homo sapiens) (UniProt P16473); assay: qHTS assay to identify small molecule agonists of the thyroid stimulating hormone receptor (TSHR) signaling pathway (AID 1224843; calls by dose curve; note: nearly all actives have a fitted effect of over 45% in size)
# Procedure, shortened: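 TSHR-expressing HEK293 cells (800 per well) were exposed to compounds for 30 min at room temperature. cAMP was then detected by HTRF competition with cAMP-d2 and anti-cAMP cryptate, read after 1 h at room temperature. Fifteen concentrations, triplicate.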
# Sequence of Thyrotropin receptor (Homo sapiens) (P16473 whole entry, looked up): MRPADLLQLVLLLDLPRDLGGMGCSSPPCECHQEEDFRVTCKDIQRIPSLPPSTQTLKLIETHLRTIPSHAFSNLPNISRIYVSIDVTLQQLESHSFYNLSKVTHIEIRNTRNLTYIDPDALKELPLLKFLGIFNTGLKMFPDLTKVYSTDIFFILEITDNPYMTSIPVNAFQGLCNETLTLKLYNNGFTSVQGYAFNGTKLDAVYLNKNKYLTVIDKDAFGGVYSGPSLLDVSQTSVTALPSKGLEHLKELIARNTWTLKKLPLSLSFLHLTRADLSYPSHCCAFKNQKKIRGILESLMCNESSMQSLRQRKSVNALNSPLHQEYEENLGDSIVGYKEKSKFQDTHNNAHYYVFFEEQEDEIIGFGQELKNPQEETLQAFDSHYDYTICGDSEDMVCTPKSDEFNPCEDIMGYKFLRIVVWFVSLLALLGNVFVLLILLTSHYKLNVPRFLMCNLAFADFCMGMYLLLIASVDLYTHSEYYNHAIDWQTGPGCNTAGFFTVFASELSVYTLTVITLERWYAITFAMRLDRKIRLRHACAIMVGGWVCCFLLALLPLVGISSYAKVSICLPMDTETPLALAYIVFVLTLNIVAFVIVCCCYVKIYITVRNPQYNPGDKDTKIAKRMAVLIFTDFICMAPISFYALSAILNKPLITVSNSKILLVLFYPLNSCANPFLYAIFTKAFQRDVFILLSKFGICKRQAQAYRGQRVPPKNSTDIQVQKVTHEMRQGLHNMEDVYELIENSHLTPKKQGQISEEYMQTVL
# Sequence of Nuclear receptor subfamily 1 group I member 3 (Homo sapiens) (Q14994 whole entry, looked up): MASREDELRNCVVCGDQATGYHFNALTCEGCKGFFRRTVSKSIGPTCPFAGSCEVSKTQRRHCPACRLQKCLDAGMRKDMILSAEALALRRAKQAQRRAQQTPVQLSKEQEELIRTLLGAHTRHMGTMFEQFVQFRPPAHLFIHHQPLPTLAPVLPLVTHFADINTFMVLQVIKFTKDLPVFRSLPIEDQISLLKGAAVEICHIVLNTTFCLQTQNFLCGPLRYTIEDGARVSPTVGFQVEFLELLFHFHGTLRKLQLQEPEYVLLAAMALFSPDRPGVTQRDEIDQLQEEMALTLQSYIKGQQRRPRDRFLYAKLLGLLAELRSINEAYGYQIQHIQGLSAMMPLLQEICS
# Sequence of Luciferin 4-monooxygenase (Photinus pyralis) (P08659 whole entry, looked up): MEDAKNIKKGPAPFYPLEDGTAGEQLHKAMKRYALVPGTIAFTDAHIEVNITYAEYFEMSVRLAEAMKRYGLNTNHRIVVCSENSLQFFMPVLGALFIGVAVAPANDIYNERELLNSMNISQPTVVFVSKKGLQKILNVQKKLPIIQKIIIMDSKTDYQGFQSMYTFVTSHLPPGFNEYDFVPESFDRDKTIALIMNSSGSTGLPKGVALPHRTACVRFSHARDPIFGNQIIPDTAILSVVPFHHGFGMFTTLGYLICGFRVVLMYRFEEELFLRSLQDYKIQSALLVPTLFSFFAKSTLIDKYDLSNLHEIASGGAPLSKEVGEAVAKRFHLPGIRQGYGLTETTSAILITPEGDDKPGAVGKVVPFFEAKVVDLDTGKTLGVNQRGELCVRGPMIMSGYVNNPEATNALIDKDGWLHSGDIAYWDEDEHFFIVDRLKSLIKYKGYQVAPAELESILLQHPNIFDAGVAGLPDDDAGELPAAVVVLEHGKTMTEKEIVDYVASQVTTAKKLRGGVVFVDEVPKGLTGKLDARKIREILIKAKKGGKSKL
Structure (SMILES),Potency [1],Potency [2],Potency [3],Potency [4],Potency [5],Potency [6],Potency [7],Potency [8]
CCc1ccc(C)cc1,inactive,inactive,inactive,inactive,inactive,inactive,inactive,–
CSCC[C@H](NC(=O)[C@H](Cc1c[nH]c2ccccc12)NC(=O)CCNC(=O)OC(C)(C)C)C(=O)N[C@@H](CC(=O)O)C(=O)N[C@@H](Cc1ccccc1)C(N)=O,inactive,inactive,inactive,inactive,inactive,inactive,inactive,inactive
C=C(C)C(=O)OCCC(F)(F)C(F)(F)C(F)(F)C(F)(F)C(F)(F)C(F)(F)F,inactive,inactive,inactive,inactive,inactive,inactive,inactive,inactive
CCCc1nc2c(C)cc(-c3nc4ccccc4n3C)cc2n1Cc1ccc(-c2ccccc2C(=O)O)cc1,13.8 µM (active),inactive,inactive,inactive,inactive,inactive,inactive,inactive
CNC1CCCN(c2c(F)cc3c(=O)c(C(=O)O)cn(C4CC4)c3c2OC)C1 (configuration not stated),inactive,inactive,inactive,inactive,inactive,inactive,inactive,inactive
Cc1cn([C@H]2C[C@H](F)[C@@H](CO)O2)c(=O)[nH]c1=O,inactive,inactive,inactive,inactive,inactive,inactive,inactive,inactive
CCOCCC(=O)OCC,inactive,inactive,inactive,inactive,inactive,inactive,inactive,–
CC1CCCC(=O)C1=O (configuration not stated),inactive,inactive,inactive,inactive,inactive,inactive,inactive,–
CC(=O)OCC(C)C,inactive,inactive,inactive,inactive,inactive,inactive,inactive,–
Cc1ccccc1S(N)(=O)=O,inactive,inactive,inactive,inactive,inactive,inactive,inactive,inactive
CCCCCc1ccco1,inactive,inactive,inactive,inactive,inactive,inactive,inactive,inactive
Oc1cccc2[nH]ccc12,inactive,inactive,inactive,inactive,inactive,inactive,inactive,inactive
O=C(C(=O)c1ccco1)c1ccco1,inactive,inactive,inactive,inactive,inactive,inactive,inactive,–
O=C1[C@@H]2[C@H]3CC[C@H](C3)[C@@H]2C(=O)N1CCCCN1CCN(c2ncccn2)CC1,inactive,inactive,inactive,inactive,inactive,inactive,inactive,inactive
Cc1ccc(N(CC2=NCCN2)c2cccc(O)c2)cc1,inactive,inactive,inactive,inactive,inactive,inactive,inactive,inactive
CCSC(=O)N(CC)CC,inactive,inactive,inactive,inactive,inactive,inactive,inactive,inactive
C=CCOC(=O)COCCC(C)C,inactive,inactive,inactive,inactive,inactive,inactive,inactive,inactive
C/C(C=O)=C\c1ccccc1,inactive,inactive,inactive,inactive,inactive,inactive,inactive,inactive
CCC(C)(C)C(=O)O,inactive,inactive,inactive,inactive,inactive,inactive,inactive,inactive

# Reference: PubChem BioAssay (Tox21)
